Source: publication PMC12136788
Positions count from the first letter of the chain named. The full ranking holds about 24,000 sequences; the median of “enrichment r” is about 0.99, and the highest 2% start at about 3.7. The list comes from a sample in which the highest values are over-represented; it also holds similar and randomly drawn sequences.

T1: UNK ZnF1-3 (human, UniProt Q9C0B0 31-174)
T1 sequence: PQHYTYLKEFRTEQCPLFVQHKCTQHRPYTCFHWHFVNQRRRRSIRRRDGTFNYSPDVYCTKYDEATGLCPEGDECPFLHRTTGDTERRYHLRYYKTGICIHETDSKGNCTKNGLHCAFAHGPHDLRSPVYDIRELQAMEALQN

B1: chr7:130129250:130129251:+_ENSMUSG00000030779_ENSMUST00000052135|mus_mus|FALSE|FALSE (ssRNA)
RNA: GGGAGUUCUACAGUCCGACGAUCCUCCUCUGGUAAGAAGGGUGGUUUCUCUUUCUUCCCGAUUGCAUAGGCCUCUGCAUCUAUAGUUGGUAUUGCAUAUUUUCCAGUGUUUGUAAGCAUUGCACCUUUCAUGUUAGGAUCUUUCAACAGAGGAUUGAGCAUCA
B2: chr14:89338683:89338684:+_ENSG00000165533_ENST00000346301|hu_hu|hu_hu_hu_mus_False|38_98 (ssRNA)
RNA: GGGAGUUCUACAGUCCGACGAUCGUGGUUGUUGUGGACCAGAGCCAGCCUGAAGCAUUGGUGGGCCAAGUUUGUAUCUCCGAUUCCCACAGCUAUGUGUCCCAAGUUGUACCAGACAUCAGCUGCCUCUUCUUCAUUUUCAGCCAACAGAGGAUUGAGCAUCA
B3: chr3:179287964:179287965:+_ENSG00000136518_ENST00000429709|hu_hu|hu_hu_hu_mus_True|68_68 (ssRNA)
RNA: GGGAGUUCUACAGUCCGACGAUCCUUGAGUGGUGAGAUGGCCUCCAUGUUCUCCCUGGGCACGCGGAGAGCAUUAGUGUCUAUGUAGUAGGUGGGCCCGCCCUGCUUGCCUUUGUCACCAUCAAUCUCCAUCAUUGUACUUCCCAACAGAGGAUUGAGCAUCA
B4: chr7:117217587:117217588:+_ENSMUSG00000061079_ENSMUST00000084727|mus_hu|FALSE|FALSE (ssRNA)
RNA: GGGAGUUCUACAGUCCGACGAUCGAUAUAAGCUGUGGUACCAUCUUCCAGCUGAACCGCCUGUAAUGCACUCUGGUCAUAACUAUUACUUUUAGGUAUGGGUACAUGUUGAACAUAGGCCGCAGAACCAUCUUCCAACUGAAUCAACAGAGGAUUGAGCAUCA
B5: chr5:95152273:95152274:-_ENSG00000173221_ENST00000237858|hu_mus|motif|central (ssRNA)
RNA: GGGAGUUCUACAGUCCGACGAUCCAGCCGAGUCAUCAGCUCCCCAGUCUGUUGCAUGGAGAUUAGAUCACUGCAUCCGCCGGUGCAGUCUUUACCUAUGAAGACCCGAGGAACUGUUCUCGCUCCGGUGAGCUGUUGUAAAUACAACAGAGGAUUGAGCAUCA
B6: 12280944_12281064_4437_CDS_ENSMUSG00000032625_ENSMUST00000046121|mouse|control|control (ssRNA)
RNA: GGGAGUUCUACAGUCCGACGAUCGGGCUGGGUGCAGGUUUCCUCCAAAACUAUUUGUUUAUUACCAUCUAUGAUGAGCUCUGUGUUAGCACAGAACUCUUCGUCCACCACUUUGCUGAAAUCCUCAGCUGAGCCAUCACUCACCAACAGAGGAUUGAGCAUCA
B7: 65006457_65008074_834_CDS_ENSMUSG00000029920_ENSMUST00000031984|mouse|control|control (ssRNA)
RNA: GGGAGUUCUACAGUCCGACGAUCUGUUGAUUCAAUCAACUUUAGAAGAUCACUGUCACUUCUUUGUGGAAACAGUUCCUUCAAUGUCUGAAGCUUAGCAUCUUUAAGAUCUUCCAAUUCUGAAAGGUCUUCCAGUUCUGAACUCAACAGAGGAUUGAGCAUCA
B8: chr9:37780659:37780660:-_ENSG00000107371_ENST00000396521|hu_hu|FALSE|FALSE (ssRNA)
RNA: GGGAGUUCUACAGUCCGACGAUCGGUUCACCUGAAAAAACCCAUAGUUUUUUGCCUCAACUGACCUGUAAAAAAGUCCACCUAUAUCAACUUUCUGCCAAUCUGGAGAAGAUCUGUUUUCUUUGAUCUGACGUCAUGUGUUCACAACAGAGGAUUGAGCAUCA
B9: chr7:75956504:75956505:-_ENSG00000170027_ENST00000307630|hu_mus|FALSE|FALSE (ssRNA)
RNA: GGGAGUUCUACAGUCCGACGAUCAUAGAACUGCAUGUCACUAUAGCAACAUCCAAAACAGAUCAAUCUGUUACAAUCACUAUUUGGUAAAGCAAACUUUACCCCUGAAAGGAAAAAAUUAAAUUAAAAAAAAGAAGUUUAAAACAACAGAGGAUUGAGCAUCA
B10: chr7:75956504:75956505:-_ENSG00000170027_ENST00000307630|hu_mus|motif|central (ssRNA)
RNA: B9 RNA with U80G, A81G
B11: chr15:79189586:79189587:+_ENSG00000185787_ENST00000426013|hu_hu|motif|central (ssRNA)
RNA: GGGAGUUCUACAGUCCGACGAUCUGAAAACACUGGCAGCAAUUUUGAAAUGAAAAAAAAAAAGAAAGAAGAAAAAAGGAGCGGUUACCCCCUUUUAUUUUUUCUCUGUUUAAAAUCAAACAGAAAACAAACAUCAAUUGUUAUCAACAGAGGAUUGAGCAUCA
B12: chr15:79189586:79189587:+_ENSG00000185787_ENST00000426013|hu_hu|FALSE|FALSE (ssRNA)
RNA: B11 RNA with G82U, G83A
B13: 54532588_54532708_162_CDS_ENSMUSG00000073678_ENSMUST00000097739|mouse|control|control (ssRNA)
RNA: GGGAGUUCUACAGUCCGACGAUCGAAUUUAAAUGUAUCCUUUUUUUUUUCCCCUAAAAAAGGGAUGUAAAAAAUCCAAUAUGAAACAGAAAAAGUACACAUGAAAUACAAAAUACACUGUCUGUUUGGCUCUGGAGCAGUUAGCAACAGAGGAUUGAGCAUCA
B14: chr1:225611761:225611762:-_ENSG00000143815_ENST00000272163|hu_mus|hu_hu_hu_mus_True|8_98 (ssRNA)
RNA: GGGAGUUCUACAGUCCGACGAUCCCAGGCCAUCGGCCUCUUACCACUUCACCCUCAACAAACUUCCUACUUGGCAUUUUCUAAAAUUAGUCUGGCCGCGCUCCGGCGGGAACUCCAGCCACUCCAGGGAGAAUAGUAGCAGCCCAACAGAGGAUUGAGCAUCA

molecular target: T1, UNK ZnF1-3; assay: nsRBNS (natural sequence RNA bind-n-seq); RBNS binding buffer (assumed for nsRBNS): 25 mM Tris pH 7.5, 150 mM KCl, 3 mM MgCl2, 0.01% Triton X-100, 500 ug/ml BSA, 20 U/ml SUPERase-In, 4 C; UNK is unkempt and MSI1 is Musashi-1; names of the RNAs are library labels; protein concentration not given here; high values mean tight binding

Binder | binding signal
B1 | 0.384 enrichment R
B2 | 0.877 enrichment R
B3 | 0.757 enrichment R
B4 | 0.834 enrichment R
B5 | 1.01 enrichment R
B6 | 0.732 enrichment R
B7 | 0.355 enrichment R
B8 | 0.913 enrichment R
B9 | 9.16 enrichment R
B10 | 6.25 enrichment R
B11 | 3.68 enrichment R
B12 | 3.39 enrichment R
B13 | 1.05 enrichment R
B14 | 1.11 enrichment R
